# Source: PubChem BioAssay AID1159580 (chemical genetic matrix, 2015)
# Several values for one entry are separate records, joined by “and”; a condition that tells them apart may be missing. Equal entries are not always repeated. Out of some 5,500 compounds screened, about 2,000 (36%) were called active. Another 18% or so got no clear call; they are omitted. No stated cut-off is given here; in the data, active means normalized growth mostly below about 0.91 (no sharp cut-off); inconclusive means no clear call, values can overlap the other calls; inactive means mostly above about 0.92. The list shows a part of the results. The source holds several records for some structures; these can differ, active in one and inactive in another.
# Experiment: chemical genetic growth profiling, strain panel (AID 1159580);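 further: tested at 20 µM; growth read once vehicle control cultures reached saturation at 30 °C; 1 = growth at the plate median or of vehicle wells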
# Conditions: growth OD
compound,measurement,setting,value
COC(=O)C1=C(C)NC(C)=C(C(=O)OC)C1c1ccccc1[N+](=O)[O-],normalized growth,"S. cerevisiae deletion strains, locus YKL009W, strain mrt4, stronger effect = lower value",0.959 (inactive)
same,normalized growth,"S. cerevisiae deletion strains, locus YKL068W, stronger effect = lower value",0.965 (inactive)
same,normalized growth,"S. cerevisiae deletion strains, locus YKL085W, strain MDH1 (second series), stronger effect = lower value",0.956 (inactive)
same,normalized growth,"S. cerevisiae deletion strains, locus YKL085W, strain MDH1, stronger effect = lower value",0.956 (inactive)
same,normalized growth,"S. cerevisiae deletion strains, locus YKL160W, strain elf1, stronger effect = lower value",0.901 (active)
same,normalized growth,"S. cerevisiae deletion strains, locus YKL190W, strain CNB1, stronger effect = lower value",0.84 (active)
same,normalized growth,"S. cerevisiae deletion strains, locus YKR001C, strain vps1, stronger effect = lower value",0.852 (active)
same,normalized growth,"S. cerevisiae deletion strains, locus YKR026C, strain gcn3, stronger effect = lower value",0.968 (inactive)
same,normalized growth,"S. cerevisiae deletion strains, locus YKR091W, strain srl3, stronger effect = lower value",0.954 (inactive)
same,normalized growth,"S. cerevisiae deletion strains, locus YLL001W, strain dnm1, stronger effect = lower value",0.972 (inactive)
same,normalized growth,"S. cerevisiae deletion strains, locus YLL026W, stronger effect = lower value",0.946 (inactive)
same,normalized growth,"S. cerevisiae deletion strains, locus YLL041C, strain sdh2, stronger effect = lower value",0.931 (inactive)
same,normalized growth,"S. cerevisiae deletion strains, locus YLR027C, strain aat2, stronger effect = lower value",0.899 (active)
same,normalized growth,"S. cerevisiae deletion strains, locus YLR039C, strain RIC1, stronger effect = lower value",0.535 (active)
same,normalized growth,"S. cerevisiae deletion strains, locus YLR058C, strain SHM2, stronger effect = lower value",0.996 (inactive)
same,normalized growth,"S. cerevisiae deletion strains, locus YLR102C, strain apc9, stronger effect = lower value",0.977 (inactive)
same,normalized growth,"S. cerevisiae deletion strains, locus YLR113W, strain HOG1, stronger effect = lower value",0.942 (inactive)
same,normalized growth,"S. cerevisiae deletion strains, locus YLR221C, strain rsa3, stronger effect = lower value",0.893 (active)
same,normalized growth,"S. cerevisiae deletion strains, locus YLR258W, strain gsy2, stronger effect = lower value",0.886 (active)
same,normalized growth,"S. cerevisiae deletion strains, locus YLR262C, strain YPT6 (second series), stronger effect = lower value",0.44 (active)
same,normalized growth,"S. cerevisiae deletion strains, locus YLR262C, strain YPT6, stronger effect = lower value",0.352 (active)
same,normalized growth,"S. cerevisiae deletion strains, locus YLR268W, strain sec22, stronger effect = lower value",0.764 (active)
same,normalized growth,"S. cerevisiae deletion strains, locus YLR320W, strain mms22, stronger effect = lower value",0.864 (active)
same,normalized growth,"S. cerevisiae deletion strains, locus YLR330W, strain CHS5, stronger effect = lower value",0.931 (inactive)
same,normalized growth,"S. cerevisiae deletion strains, locus YLR342W, strain FKS1 (second series), stronger effect = lower value",0.643 (active)
same,normalized growth,"S. cerevisiae deletion strains, locus YLR342W, strain FKS1, stronger effect = lower value",0.924 (inactive)
same,normalized growth,"S. cerevisiae deletion strains, locus YLR357W, strain rsc2, stronger effect = lower value",0.937 (inactive)
same,normalized growth,"S. cerevisiae deletion strains, locus YLR370C, strain arc18, stronger effect = lower value",0.942 (inactive)
same,normalized growth,"S. cerevisiae deletion strains, locus YLR371W, strain rom2, stronger effect = lower value",0.918 (inactive)
same,normalized growth,"S. cerevisiae deletion strains, locus YLR384C, strain iki3, stronger effect = lower value",0.976 (inactive)
same,normalized growth,"S. cerevisiae deletion strains, locus YLR418C, strain cdc73, stronger effect = lower value",0.706 (active)
same,normalized growth,"S. cerevisiae deletion strains, locus YML016C, strain PPZ1, stronger effect = lower value",0.899 (active)
same,normalized growth,"S. cerevisiae deletion strains, locus YML032C, strain rad52, stronger effect = lower value",0.959 (inactive)
same,normalized growth,"S. cerevisiae deletion strains, locus YML120C, strain ndi1, stronger effect = lower value",0.976 (inactive)
same,normalized growth,"S. cerevisiae deletion strains, locus YML124C, strain tub3, stronger effect = lower value",0.972 (inactive)
same,normalized growth,"S. cerevisiae deletion strains, locus YMR058W, strain fet3, stronger effect = lower value",0.231 (active)
same,normalized growth,"S. cerevisiae deletion strains, locus YMR078C, strain ctf18, stronger effect = lower value",0.981 (inactive)
same,normalized growth,"S. cerevisiae deletion strains, locus YMR125W, strain sto1, stronger effect = lower value",1.02 (inactive)
same,normalized growth,"S. cerevisiae deletion strains, locus YMR129W, stronger effect = lower value",0.958 (inactive)
same,normalized growth,"S. cerevisiae deletion strains, locus YMR205C, strain PFK2, stronger effect = lower value",0.866 (active)
same,normalized growth,"S. cerevisiae deletion strains, locus YMR223W, strain ubp8, stronger effect = lower value",0.839 (active)
same,normalized growth,"S. cerevisiae deletion strains, locus YMR231W, strain pep5, stronger effect = lower value",0.81 (active)
same,normalized growth,"S. cerevisiae deletion strains, locus YMR263W, strain SAP30, stronger effect = lower value",1 (inactive)
same,normalized growth,"S. cerevisiae deletion strains, locus YMR307W, strain GAS1, stronger effect = lower value",0.43 (active) and 0.863 (active)
same,normalized growth,"S. cerevisiae deletion strains, locus YNL067W, strain RPL9B, stronger effect = lower value",0.824 (active)
same,normalized growth,"S. cerevisiae deletion strains, locus YNL071W, strain lat1, stronger effect = lower value",0.941 (inactive)
same,normalized growth,"S. cerevisiae deletion strains, locus YNL128W, strain TEP1, stronger effect = lower value",0.642 (active)
same,normalized growth,"S. cerevisiae deletion strains, locus YNL153C, strain GIM3, stronger effect = lower value",0.939 (inactive)
same,normalized growth,"S. cerevisiae deletion strains, locus YNL175C, strain NOP13, stronger effect = lower value",1.01 (inactive)
same,normalized growth,"S. cerevisiae deletion strains, locus YNL183C, strain NPR1, stronger effect = lower value",0.927 (inactive)
same,normalized growth,"S. cerevisiae deletion strains, locus YNL197C, strain WHI3, stronger effect = lower value",0.997 (inactive)
same,normalized growth,"S. cerevisiae deletion strains, locus YNL209W, strain ssb2, stronger effect = lower value",0.698 (active)
same,normalized growth,"S. cerevisiae deletion strains, locus YNL224C, strain SQS1, stronger effect = lower value",1.02 (inactive)
same,normalized growth,"S. cerevisiae deletion strains, locus YNL233W, strain BNI4, stronger effect = lower value",0.845 (active)
same,normalized growth,"S. cerevisiae deletion strains, locus YNL248C, strain rpa49, stronger effect = lower value",0.951 (inactive)
same,normalized growth,"S. cerevisiae deletion strains, locus YNL250W, strain rad50, stronger effect = lower value",0.944 (inactive)
same,normalized growth,"S. cerevisiae deletion strains, locus YNL271C, strain bni1, stronger effect = lower value",0.909 (active)
same,normalized growth,"S. cerevisiae deletion strains, locus YNL298W, strain CLA4, stronger effect = lower value",0.953 (inactive)
same,normalized growth,"S. cerevisiae deletion strains, locus YNL307C, strain MCK1, stronger effect = lower value",0.903 (active)
same,normalized growth,"S. cerevisiae deletion strains, locus YNL322C, strain KRE1 (second series), stronger effect = lower value",1 (inactive)
same,normalized growth,"S. cerevisiae deletion strains, locus YNL322C, strain KRE1, stronger effect = lower value",0.918 (active) and 0.978 (inactive)
same,normalized growth,"S. cerevisiae deletion strains, locus YNR049C, strain mso1, stronger effect = lower value",0.962 (inactive)
same,normalized growth,"S. cerevisiae deletion strains, locus YNR052C, strain pop2, stronger effect = lower value",0.968 (inactive)
same,normalized growth,"S. cerevisiae deletion strains, locus YOL006C, strain TOP1, stronger effect = lower value",0.202 (active)
same,normalized growth,"S. cerevisiae deletion strains, locus YOL012C, strain htz1",0.327 (inactive)
same,normalized growth,"S. cerevisiae deletion strains, locus YOL147C, strain pex11, stronger effect = lower value",0.989 (inactive)
same,normalized growth,"S. cerevisiae deletion strains, locus YOR001W, strain rrp6, stronger effect = lower value",0.91 (inactive)
same,normalized growth,"S. cerevisiae deletion strains, locus YOR061W, strain CKA2, stronger effect = lower value",0.794 (active)
same,normalized growth,"S. cerevisiae deletion strains, locus YOR069W, strain VPS5, stronger effect = lower value",0.906 (active)
same,normalized growth,"S. cerevisiae deletion strains, locus YOR070C, strain gyp1, stronger effect = lower value",0.916 (active)
same,normalized growth,"S. cerevisiae deletion strains, locus YOR080W, strain dia2, stronger effect = lower value",0.978 (inactive)
same,normalized growth,"S. cerevisiae deletion strains, locus YOR083W, strain WHI5 (second series), stronger effect = lower value",1.03 (inactive)
same,normalized growth,"S. cerevisiae deletion strains, locus YOR083W, strain WHI5, stronger effect = lower value",0.909 (inactive)
same,normalized growth,"S. cerevisiae deletion strains, locus YOR106W, strain vam3, stronger effect = lower value",0.718 (active)
same,normalized growth,"S. cerevisiae deletion strains, locus YOR136W, strain idh2, stronger effect = lower value",0.965 (inactive)
same,normalized growth,"S. cerevisiae deletion strains, locus YOR144C, strain elg1, stronger effect = lower value",0.99 (inactive)
same,normalized growth,"S. cerevisiae deletion strains, locus YOR184W, strain ser1, stronger effect = lower value",0.792 (active)
same,normalized growth,"S. cerevisiae deletion strains, locus YOR231W, strain MKK1, stronger effect = lower value",0.999 (inactive)
same,normalized growth,"S. cerevisiae deletion strains, locus YOR265W, strain rbl2, stronger effect = lower value",0.903 (active)
same,normalized growth,"S. cerevisiae deletion strains, locus YOR270C, strain vph1, stronger effect = lower value",0.884 (inactive)
same,normalized growth,"S. cerevisiae deletion strains, locus YOR290C, strain snf2, stronger effect = lower value",0.958 (inactive)
same,normalized growth,"S. cerevisiae deletion strains, locus YOR316C, strain cot1, stronger effect = lower value",0.971 (inactive)
same,normalized growth,"S. cerevisiae deletion strains, locus YPL051W, strain arl3, stronger effect = lower value",0.748 (active)
same,normalized growth,"S. cerevisiae deletion strains, locus YPL055C, strain LGE1, stronger effect = lower value",0.64 (active)
same,normalized growth,"S. cerevisiae deletion strains, locus YPL078C, strain atp4, stronger effect = lower value",0.984 (inactive)
same,normalized growth,"S. cerevisiae deletion strains, locus YPL106C, strain sse1, stronger effect = lower value",0.932 (inactive)
same,normalized growth,"S. cerevisiae deletion strains, locus YPL240C, strain hsp82, stronger effect = lower value",0.9 (active)
same,normalized growth,"S. cerevisiae deletion strains, locus YPL241C, strain CIN2, stronger effect = lower value",0.918 (active) and 0.973 (inactive)
same,normalized growth,"S. cerevisiae deletion strains, locus YPL256C, strain CLN2, stronger effect = lower value",0.932 (inactive)
same,normalized growth,"S. cerevisiae deletion strains, locus YPR119W, strain clb2, stronger effect = lower value",0.981 (inactive)
same,normalized growth,"S. cerevisiae deletion strains, locus YPR141C, strain kar3, stronger effect = lower value",0.974 (inactive)
same,normalized growth,"S. cerevisiae deletion strains, locus YPR163C, strain tif3, stronger effect = lower value",0.958 (inactive)
same,normalized growth,"S. cerevisiae deletion strains, locus YPR167C, strain met16, stronger effect = lower value",0.903 (active)
same,normalized growth,"S. cerevisiae deletion strains, strain wtn01, stronger effect = lower value",0.772 (active)
same,normalized growth,"S. cerevisiae strains, strain wild type, stronger effect = lower value",0.818 (active)
